Measured values published in PubChem BioAssay.
Calls of active or inactive are those of the source. Cut-off read from the data, not from the text of the source, unless noted: active = inhibition above about 80%; inactive = the rest.

Columns and labels:
[1] = viability loss with induced miR-34 in A549 – imaging, A549 dox-inducible miR-34, nuclei and caspase counts, primary screen (AID 1347080;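 active = compounds whose cell count with miR-34 switched on is under 0.7 times the count with it off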); details: A549 miR-34 inducible, Hoechst nuclei count, 48 h
[2] = MELAS cybrid and Rieske KO viability enhancers – cell-based, MELAS cybrids, Rieske KO mouse fibroblasts, CellTiter-Glo, primary screen (AID 1508586;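 active = mean z-score across replicates of 1.96 or higher in either the MELAS or the Rieske mutant cell line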;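 note: z relative to plate mean and SD of compound and empty wells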); details: low glucose
[3] = growth inhibition, single agent or in combination, cell-based, chromothripsis tumors, cisplatin or BGB combos (AID 1671449); details: LFS_MB_P medulloblastoma cells;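 note: cells exposed for 96 hours; 0% = vehicle DMSO and 100% = killing by high DMSO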
[4] = growth inhibition, single agent and combos, cell-based, chromothripsis tumors, cisplatin or BGB combos (AID 1671450); details: HDN33 neuroblastoma cells, stronger effect = higher value;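 note: cells exposed to compound for four days; 0% = vehicle DMSO and 100% = cell killing by high DMSO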
[5] = growth inhibition, single agents and combos, ICB984, cell-based, cisplatin or BGB combos, synergistic combos for chromothripsis tumors (AID 1671451; call rule not given here;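 note: cells exposed for 96 hours before readout; 0% = vehicle DMSO and 100% = killing by high DMSO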); details: ICB984 medulloblastoma cells, drug combinations, stronger effect = higher value
[6] = growth inhibition, single agents and combos, LFS_MB_1R, cell-based, cisplatin or BGB combos, synergistic combos for chromothripsis tumors (AID 1671452); details: LFS_MB_1R medulloblastoma cells, stronger effect = higher value;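 note: cells exposed for 96 hours before readout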
[7] = measured here: combination with BGB IC40, at 0.05 µM

O=C(O)c1cc2cccc([N+](=O)[O-])c2[nH]1
fold change ([1]; stronger effect = lower value, cell number ratio, induced over uninduced): 0.946 (inactive)
fold change ([1]; measured here: relative caspase fold change +Dox/-Dox): 0.523
cell count ([1]; measured here: total cells with miR-34 induction, stronger effect = lower value): 8560
cell count ([1]; measured here: total cells without miR-34 induction): 9040
z-score ([2]; MELAS cybrid survival, CellTiter-Glo 48 h, stronger effect = higher value): -0.36 (inactive)
z-score ([2]; Rieske KO mouse fibroblast survival, CellTiter-Glo 72 h): 0.315
inhibition ([3]; at 0.5 µM, stronger effect = higher value): -23.9% (inactive)
inhibition ([3]; measured here: combination with BGB IC20, at 0.005 µM): -6.46%
inhibition ([3]; measured here: combination with BGB IC40, at 0.005 µM): -31.7%
inhibition [3, 7]: -15.1%
inhibition ([3]; measured here: combination with cisplatin, at 0.5 µM, stronger effect = higher value): -30%
inhibition ([3]; measured here: combination with cisplatin, at 5 µM, stronger effect = higher value): -50.9%
inhibition ([4]; BGB combo, at 5 µM): -9.55%
inhibition ([4]; at 0.5 µM): -19.2% (inactive)
inhibition ([4]; cisplatin combo, at 5 µM): -1.64%
inhibition ([4]; measured here: with BGB IC20 combination, at 0.5 µM): -22.3%
inhibition ([4]; measured here: with cisplatin IC20 combination, at 0.5 µM): -18.1%
inhibition ([4]; single agent, at 5 µM): -9.97%
inhibition ([5]; BGB IC20 combo, at 0.005 µM): -35.7%
inhibition ([5]; BGB IC40 combo, at 0.005 µM): -62.5%
inhibition ([5]; BGB IC40 combo, at 0.05 µM): -61%
inhibition ([5]; at 0.5 µM): -39.2% (inactive)
inhibition ([5]; cisplatin combo, at 0.05 µM): -67.4%
inhibition ([5]; cisplatin combo, at 0.5 µM): -58.3%
inhibition ([5]; cisplatin combo, at 5 µM): -47.8%
inhibition ([5]; measured here: 5 uM single agent, at 5 µM): -25.3%
inhibition ([6]; at 0.5 µM): -25.3% (inactive)
inhibition [6, 7]: -24.6%
inhibition ([6]; measured here: combination with cisplatin, at 0.5 µM): -18.7%
inhibition ([6]; measured here: combination with cisplatin, at 5 µM): -30.6%
